In PubChem BioAssay (NCI) one finds growth inhibition data, which are given here for ten compounds.

About 79,000 compounds went through this panel and 15% of them were active in at least one assay; those are over-represented in the sample as a whole. Unmarked numbers belong to inactive results. Activity calls are given as the source filed them. Rule as the data show it: active = growth inhibition above about 70%; inactive = the rest.

Assay [1] is described as follows: NCI Yeast Anticancer Drug Screen. Data for the rad50 strain (AID 155).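 Also: 0% = growth of vehicle-only cultures of the same strain.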 As to conditions: S. cerevisiae rad50 strain growth inhibition, active compounds read high. The gist of the method: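 DNA repair mutant yeast, compound exposure, growth read-out; inhibition is taken relative to vehicle.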
Assay [2] can be described thus: NCI Yeast Anticancer Drug Screen. Data for the mec2-1 strain (AID 157). As to conditions: S. cerevisiae mec2-1 strain, active compounds read high. The gist of the method:
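Each compound was tested on mec2-1 yeast, a strain altered in DNA damage repair or cell cycle control. Growth inhibition is reported relative to vehicle.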

Assay [3] in a line: NCI Yeast Anticancer Drug Screen. Data for the sgs1 mgt1 strain (AID 161).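 Also: 0% = growth of cultures given vehicle only.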 The conditions noted are these: S. cerevisiae sgs1 mgt1 strain, active compounds read high. A digest of the protocol: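 Genetically altered yeast, compound exposure, growth inhibition relative to vehicle.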
Assay [4] can be described thus: NCI Yeast Anticancer Drug Screen. Data for the cln2 rad14 strain (AID 165).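 Also: 0% = growth equal to vehicle treated cultures.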 As to conditions: S. cerevisiae cln2 rad14 strain, active compounds read high. The gist of the method: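 Test compounds were added to cln2 rad14 yeast cultures; inhibition of growth was then determined by comparison with vehicle treatment.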
Assay [5] is described as follows: NCI Yeast Anticancer Drug Screen. Data for the bub3 strain (AID 167). As to conditions: S. cerevisiae bub3 mutant strain, active compounds read high. A digest of the protocol: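 In this screen, a yeast mutant lacking normal mitotic checkpoint function is challenged with compound. Relative growth versus vehicle gives the inhibition value.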
Assay [6] can be described thus: NCI Yeast Anticancer Drug Screen. Data for the mlh1 rad18 strain (AID 175). The conditions noted are these: S. cerevisiae mlh1 rad18 strain growth inhibition, active compounds read high. A digest of the protocol: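 Inhibition values reflect reduced growth of mutant yeast versus vehicle-treated controls following compound exposure; the mutations affect DNA damage repair.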

Where [7] appears, read: at 5.0 µM (retest, dose inferred, filed as 0.5).
Setting [8] is: at 50.0 µM (retest, dose inferred, filed as 5.0).

`Clc1ccc(C2=CC(c3ccccc3)N3C(=N[C@H]4CCCC[C@@H]43)N2)cc1` (stereo not given in full): the growth inhibition in assay [1] (setting [7]) is 8%; in assay [1] (setting [8]), 6%; in assay [1] (at 50.0 µM), 55.4%; in assay [2] (setting [7]), 4%; in assay [2] (setting [8]), 4%; in assay [2] (at 50.0 µM), 54.2%. Besides, the growth inhibition in assay [3] (setting [7]) was 6%; in assay [3] (setting [8]), 17%; in assay [3] (at 50.0 µM) it was 79.2% (active); in assay [4] (setting [7]), 11%; in assay [4] (setting [8]), 33%; in assay [4] (at 50.0 µM) it was 32.2%. Besides, the growth inhibition in assay [5] (setting [7]) was 14%; in assay [5] (setting [8]) it was 19%; in assay [5] (at 50.0 µM) it was 84.8% (active); in assay [6] (setting [7]), 6%; in assay [6] (setting [8]) it was 11%; in assay [6] (at 50.0 µM), 91.8% (active).

Consider `CCCCCCCCCCCC(=O)OCC(C)C`, for which the growth inhibition in assay [1] (setting [7]) was 5%; in assay [1] (setting [8]), -19%; in assay [1] (at 50.0 µM) it was 0.95%; in assay [2] (setting [7]) it was -7%; in assay [2] (setting [8]), 20%; in assay [2] (at 50.0 µM) it was -13%. Besides, the growth inhibition in assay [3] (setting [7]) is 0%; in assay [3] (setting [8]), 4%; in assay [3] (at 50.0 µM) it was 7.55%; in assay [4] (setting [7]), 20%; in assay [4] (setting [8]), -11%; in assay [4] (at 50.0 µM), -3.95%. For the same compound, the growth inhibition is 0% in assay [5] (setting [7]); -18% in assay [5] (setting [8]); -2.1% in assay [5] (at 50.0 µM); -16% in assay [6] (setting [7]); -8% in assay [6] (setting [8]); 15.5% in assay [6] (at 50.0 µM).

Turning to `CCC(=O)c1cc2ccccc2c2ccccc12`, the growth inhibition is 4% in assay [1] (setting [7]); 44% in assay [1] (setting [8]); 66.3% in assay [1] (at 50.0 µM); 0% in assay [2] (setting [7]); 20% in assay [2] (setting [8]); 39% in assay [2] (at 50.0 µM). The growth inhibition was 0% in assay [3] (setting [7]); 40% in assay [3] (setting [8]); 37.3% in assay [3] (at 50.0 µM); -3% in assay [4] (setting [7]); 0% in assay [4] (setting [8]); 9.9% in assay [4] (at 50.0 µM). Further, the growth inhibition in assay [5] (setting [7]) is 5%; in assay [5] (setting [8]) it was 74% (active); in assay [5] (at 50.0 µM), 75.8% (active); in assay [6] (setting [7]), -2%; in assay [6] (setting [8]), 61%; in assay [6] (at 50.0 µM) it was 41.5%.

Take `O=C1c2ccccc2C(=O)c2c1ccc(O)c2O.[Cu]`: the growth inhibition in assay [1] (setting [7]) is 87% (active); in assay [1] (setting [8]), 92% (active); in assay [1] (at 50.0 µM), 98% (active); in assay [2] (setting [7]), 41%; in assay [2] (setting [8]), 95% (active); in assay [2] (at 50.0 µM) it was 96.7% (active). In addition, the growth inhibition in assay [3] (setting [7]) was 99% (active); in assay [3] (setting [8]) it was 96% (active); in assay [3] (at 50.0 µM), 96.9% (active); in assay [4] (setting [7]), 26%; in assay [4] (setting [8]), 91% (active); in assay [4] (at 50.0 µM), 33.1%. Besides, the growth inhibition in assay [5] (setting [7]) was 86% (active); in assay [5] (setting [8]), 94% (active); in assay [5] (at 50.0 µM) it was 93.6% (active); in assay [6] (setting [7]), 66%; in assay [6] (setting [8]) it was 94% (active); in assay [6] (at 50.0 µM), 96.8% (active).

Consider `CC1CN(CC2CCCCCCCCCCC2=O)CC(C)O1` (stereo not given), for which the growth inhibition in assay [1] (setting [7]) was 59%; in assay [1] (setting [8]), 74% (active); in assay [1] (at 50.0 µM), 73.5% (active); in assay [2] (setting [7]) it was 25%; in assay [2] (setting [8]), 45%; in assay [2] (at 50.0 µM), 65.5%. Moreover, the growth inhibition in assay [3] (setting [7]) was 52%; in assay [3] (setting [8]), 53%; in assay [3] (at 50.0 µM), 83.8% (active); in assay [4] (setting [7]), 62%; in assay [4] (setting [8]), 59%; in assay [4] (at 50.0 µM), 60.4%. Moreover, the growth inhibition was 67% in assay [5] (setting [7]); 79% (active) in assay [5] (setting [8]); 75.8% (active) in assay [5] (at 50.0 µM); 74% (active) in assay [6] (setting [7]); 86% (active) in assay [6] (setting [8]); 69.9% in assay [6] (at 50.0 µM).

Regarding `CC1=CC(=O)[C@@H](O)[C@]2(C)[C@H]3[C@@]4(O)OC[C@]35[C@H]([C@@H](C)[C@H]4O)[C@@H](OC(=O)C(C)(C)CO)C(=O)O[C@@H]5C[C@@H]12`, the growth inhibition in assay [1] (setting [7]) is 10%; in assay [1] (setting [8]), 44%; in assay [1] (at 50.0 µM), 90.7% (active); in assay [2] (setting [7]), 15%; in assay [2] (setting [8]), 45%; in assay [2] (at 50.0 µM), 90.8% (active). Moreover, the growth inhibition in assay [3] (setting [7]) was 6%; in assay [3] (setting [8]), 40%; in assay [3] (at 50.0 µM) it was 88.3% (active); in assay [4] (setting [7]), 17%; in assay [4] (setting [8]), 51%; in assay [4] (at 50.0 µM), 90.5% (active). Further, the growth inhibition in assay [5] (setting [7]) was 6%; in assay [5] (setting [8]) it was 39%; in assay [5] (at 50.0 µM), 92.2% (active); in assay [6] (setting [7]), 6%; in assay [6] (setting [8]) it was 51%; in assay [6] (at 50.0 µM), -7.05%.

With `CS(=O)(=O)OCCN(CCOS(C)(=O)=O)c1ccc(N=Nc2ccccc2)cc1`, the growth inhibition was 32% in assay [1] (setting [7]); 82% (active) in assay [1] (setting [8]); 57.7% in assay [1] (at 50.0 µM); 15% in assay [2] (setting [7]); 73% (active) in assay [2] (setting [8]); 45% in assay [2] (at 50.0 µM). Moreover, the growth inhibition is 52% in assay [3] (setting [7]); 88% (active) in assay [3] (setting [8]); 46% in assay [3] (at 50.0 µM); 45% in assay [4] (setting [7]); 96% (active) in assay [4] (setting [8]); 49.8% in assay [4] (at 50.0 µM). The growth inhibition in assay [5] (setting [7]) was 56%; in assay [5] (setting [8]), 84% (active); in assay [5] (at 50.0 µM) it was 39.5%; in assay [6] (setting [7]), 22%; in assay [6] (setting [8]) it was 69%; in assay [6] (at 50.0 µM), 76.8% (active).

With `Cc1cc(C)c(Cc2cc(C(C)(C)C)cc(C)c2O)cc1Cc1cc(C(C)(C)C)cc(C)c1O`, the growth inhibition is -2% in assay [1] (setting [7]); 10% in assay [1] (setting [8]); 51.4% in assay [1] (at 50.0 µM); -5% in assay [2] (setting [7]); 24% in assay [2] (setting [8]); 49.4% in assay [2] (at 50.0 µM). For the same compound, the growth inhibition in assay [3] (setting [7]) is 2%; in assay [3] (setting [8]), 27%; in assay [3] (at 50.0 µM), 63.6%; in assay [4] (setting [7]), -16%; in assay [4] (setting [8]), 19%; in assay [4] (at 50.0 µM), 69.3%. Moreover, the growth inhibition in assay [5] (setting [7]) is -4%; in assay [5] (setting [8]), 26%; in assay [5] (at 50.0 µM) it was 49.9%; in assay [6] (setting [7]), 2%; in assay [6] (setting [8]), 33%; in assay [6] (at 50.0 µM), 71% (active).

Regarding `CCCCCCCCN(CCCCCCCC)CC(O)c1ccc2cc3c(nc2c1)CCCC3` (stereo not given), the growth inhibition in assay [1] (setting [7]) is -3%; in assay [1] (setting [8]), 94% (active); in assay [1] (at 50.0 µM), 98.7% (active); in assay [2] (setting [7]), 13%; in assay [2] (setting [8]), 93% (active); in assay [2] (at 50.0 µM), 81.4% (active). The growth inhibition is 18% in assay [3] (setting [7]); 96% (active) in assay [3] (setting [8]); 98.8% (active) in assay [3] (at 50.0 µM); -2% in assay [4] (setting [7]); 94% (active) in assay [4] (setting [8]); 97.7% (active) in assay [4] (at 50.0 µM). Moreover, the growth inhibition in assay [5] (setting [7]) was 10%; in assay [5] (setting [8]), 94% (active); in assay [5] (at 50.0 µM), 97.7% (active); in assay [6] (setting [7]), 14%; in assay [6] (setting [8]) it was 96% (active); in assay [6] (at 50.0 µM), 98.3% (active).

For the compound `CCOC(=O)c1cnccc1CC1(C#N)c2ccccc2C=CN1C(=O)c1ccccc1` (stereo not given), the growth inhibition in assay [1] (setting [7]) is 5%; in assay [1] (setting [8]), 67%; in assay [1] (at 50.0 µM), 86.7% (active); in assay [2] (setting [7]), -2%; in assay [2] (setting [8]), 83% (active); in assay [2] (at 50.0 µM), 83.5% (active). Besides, the growth inhibition is 4% in assay [3] (setting [7]); 67% in assay [3] (setting [8]); 93.2% (active) in assay [3] (at 50.0 µM); -7% in assay [4] (setting [7]); 68% in assay [4] (setting [8]); 52.2% in assay [4] (at 50.0 µM). The growth inhibition was 6% in assay [5] (setting [7]); 71% (active) in assay [5] (setting [8]); 75% (active) in assay [5] (at 50.0 µM); 3% in assay [6] (setting [7]); 67% in assay [6] (setting [8]); 89.2% (active) in assay [6] (at 50.0 µM).
